In experiment [1] the target is 6-phosphogluconate dehydrogenase, decarboxylating (Homo sapiens) (UniProt P52209). The experiment is described as follows: inhibition of human phosphogluconate dehydrogenase – biochemical, recombinant enzyme, NADPH absorbance, primary screen (AID 1159550). The settings on record: recombinant 6PGD, NADPH absorbance 341 nm; at 10 µM; stronger effect = higher value.
In experiment [2] the target is Mitogen-activated protein kinase 7 (Homo sapiens) (UniProt Q13164). The experiment is described as follows: Gal4-ERK5 driven luciferase induction – cell-based, HTS, primary screen (AID 1508626;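 active = luciferase signal above three times the same-plate solvent-only control wells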;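 note: luciferase driven by Gal4-ERK5 fusion binding five Gal4 sites before minimal TATA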). The settings on record: HeLa Gal4-ERK5 transactivation, 18 h, at 5 µM, stronger effect = higher value.
Sequence of Mitogen-activated protein kinase 7 (Homo sapiens) (Q13164 whole entry, looked up, the tested form may be a part): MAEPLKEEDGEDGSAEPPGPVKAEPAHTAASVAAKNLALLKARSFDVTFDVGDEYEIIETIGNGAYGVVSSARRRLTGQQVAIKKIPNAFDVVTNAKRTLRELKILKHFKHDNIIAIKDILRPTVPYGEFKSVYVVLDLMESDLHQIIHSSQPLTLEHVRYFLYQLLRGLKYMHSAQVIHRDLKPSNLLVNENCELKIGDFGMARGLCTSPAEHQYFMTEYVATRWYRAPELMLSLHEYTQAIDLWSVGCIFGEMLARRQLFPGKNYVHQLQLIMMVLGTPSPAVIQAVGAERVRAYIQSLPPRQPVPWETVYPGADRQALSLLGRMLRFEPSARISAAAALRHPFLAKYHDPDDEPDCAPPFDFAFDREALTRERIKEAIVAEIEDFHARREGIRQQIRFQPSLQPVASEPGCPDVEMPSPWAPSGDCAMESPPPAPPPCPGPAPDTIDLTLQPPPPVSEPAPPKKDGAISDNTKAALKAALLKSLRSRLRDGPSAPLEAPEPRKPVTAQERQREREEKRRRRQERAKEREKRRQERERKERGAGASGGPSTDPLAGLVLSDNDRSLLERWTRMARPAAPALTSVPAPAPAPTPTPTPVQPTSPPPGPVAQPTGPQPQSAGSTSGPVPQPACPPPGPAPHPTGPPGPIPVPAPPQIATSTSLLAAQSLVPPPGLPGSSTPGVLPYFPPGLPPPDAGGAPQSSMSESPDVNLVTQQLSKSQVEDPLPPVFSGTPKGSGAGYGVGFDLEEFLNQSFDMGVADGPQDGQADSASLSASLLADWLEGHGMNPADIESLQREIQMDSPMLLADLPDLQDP
Experiment [3] in a line: blockers of polyQ-driven CASP3 activation – cell-based (AID 1583). The settings on record: polyglutamine-induced caspase-3 activation, cell assay; stronger effect = higher value;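 tested at 10 µM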.
Experiment [4] can be described thus: yeast 75Q aggregation reduction – 75Q-TubU reporter (AID 1593). The settings on record: Yeast 75Q polyglutamine aggregation reporter.
A short description of experiment [5]: restoration of touch response, mutant HTT neurons – whole organism, C. elegans mechanosensory neurons, N-terminal huntingtin (AID 1599). The settings on record: C. elegans polyQ-huntingtin mechanosensory neurons, stronger effect = higher value.
Experiment [6] in a line: blockers of cytochrome c efflux from mitochondria – biochemical, purified mitochondria (AID 1603).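 Note: mouse liver mitochondria challenged with calcium chloride; signal normalized to the plate average as 100%.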 The settings on record: stronger effect = lower value.
Experiment [7] in a line: polyglutamine aggregate formation blockers (AID 1604). The settings on record: polyglutamine-induced protein aggregation inhibition assay; stronger effect = higher value; tested at 2.5 µM.
Experiment [8] is described as follows: glutamate transport activators, MN-1 cells, MN-1 cell line (AID 1612).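 Note: tested at 1 µM final; 0% = mean of DMSO vehicle wells on each plate; positive means more glutamate uptake than control and negative means less.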 The settings on record: MN-1 motor neuron cells, stronger effect = higher value.
A short description of experiment [9]: GFP-Q80 aggregate reduction, neuronal-like cells, cell-based, NGF-treated PC12, GFPQ80 (AID 1614).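 Note: lower means fewer inclusions and 0 means no inclusions at all.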 The settings on record: PC12 NGF-treated GFP-polyQ80 inclusion reduction.
The nature of experiment [10]: 75Q-TubH aggregate inhibition, S. cerevisiae, yeast (AID 1616). The settings on record: S. cerevisiae 75Q-TubH polyglutamine aggregation suppression; stronger effect = higher value.
Experiment [11] in a line: rescue of PC12 cells from polyQ htt toxicity – LDH release (AID 1610). The settings on record: PC12 mutant huntingtin toxicity, final LDH at 4 uM, stronger effect = lower value. (LDH leaks from cells whose membrane has failed.)
Experiment [12] in a line: P. berghei load reduction in hepatocytes – cell-based, HepG2, luciferase luminescence, HepG2 viability, primary screen (AID 624349; in the data active = parasite load remaining mostly below about 12%, no sharp cut-off; inactive = mostly above about 10%;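 note: 100% = mean of DMSO negative control wells on the same plate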). The settings on record: P. berghei liver stage in HepG2, luciferase luminescence, concentration not given here; parasite load remaining: stronger effect = lower value; viability: measured here: HepG2 viability without parasites.

The text below walks through data of PubChem BioAssay.

Each structure is given as a SMILES string. Inconclusive results are not listed. For some of these results: Potency and affinity values are given separately. Activity calls are given as the source filed them.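 Rule for the calls, unless noted: active = at least 20% inhibition of 6-phosphogluconate dehydrogenase activity; inactive = the rest.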 Peptide text beside a SMILES is read from it.

Usually inhibition stands for the change of the read-out against control, counted positive when it falls. In general, viability refers to the share of living cells, or the viability signal relative to a control.

Sequence of 6-phosphogluconate dehydrogenase, decarboxylating (Homo sapiens) (P52209 whole entry, looked up, the tested form may be a part): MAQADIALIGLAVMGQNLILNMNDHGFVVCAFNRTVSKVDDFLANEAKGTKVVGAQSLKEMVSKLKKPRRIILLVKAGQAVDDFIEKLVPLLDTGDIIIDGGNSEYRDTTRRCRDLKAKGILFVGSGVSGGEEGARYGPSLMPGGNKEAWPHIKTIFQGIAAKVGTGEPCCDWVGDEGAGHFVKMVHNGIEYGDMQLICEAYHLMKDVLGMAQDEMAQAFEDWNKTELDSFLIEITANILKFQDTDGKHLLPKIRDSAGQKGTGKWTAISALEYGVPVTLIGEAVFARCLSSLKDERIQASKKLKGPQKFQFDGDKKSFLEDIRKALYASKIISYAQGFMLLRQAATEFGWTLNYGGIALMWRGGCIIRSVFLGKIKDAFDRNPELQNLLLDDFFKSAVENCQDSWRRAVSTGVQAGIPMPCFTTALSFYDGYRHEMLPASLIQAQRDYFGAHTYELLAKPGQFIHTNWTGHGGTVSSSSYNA

For `Cc1cc(=O)c2c(O)cc(O)c(C)c2o1`, the inhibition in [1] is 9.08% (inactive). Moreover, the luciferase signal in experiment [2] was 132 AU (inactive).
For `NCCCCC(N)C(=O)NC(Cc1ccc(O)cc1)C(=O)NC(CCCCN)C(=O)O` (stereo not drawn) (H-Lys-Tyr-Lys-OH; configuration not given here), the inhibition in experiment [3] is -30.8%; in experiment [1] it was 13.2% (inactive). Further, the score in experiment [4] amounted to 3.85. This compound also displayed a rescue above control in experiment [5] of 16.1. Moreover, in experiment [6], the cytochrome c release ratio is 0.94. In addition, the inhibition of aggregation in experiment [7] was found to be 37.2%. For the same compound, the glutamate uptake change in experiment [8] was -3.42%. Besides, the inclusion score in [9] came to 1. This compound also had an aggregation suppression score in [10] of 1.25.
For the compound `CC(C)=CCC1=C(O)c2ccccc2C(=O)C1=O`, the inhibition in experiment [3] is -24.2%. This compound also showed a score in [4] of 0.21. Also, the rescue above control in experiment [5] turned out to be 6.74. Further, the cytochrome c release ratio in experiment [6] worked out at 0.7. Further, the inhibition of aggregation in experiment [7] was determined as 77.5%. In [11], this compound had a normalised LDH release of 0.727. Also, the glutamate uptake change in [8] was -3.48%. Further, in [9], the inclusion score was 2. Besides, the aggregation suppression score in experiment [10] worked out at 0.0579. For the same compound, in experiment [12], the parasite load remaining was 85.5% (inactive) and the viability worked out at 63.9%. The inhibition in experiment [1] was -1.8% (inactive). Further, the luciferase signal in [2] is 60 AU (inactive).
In the case of `O=C(O)c1cc(O)ccc1O`, the inhibition in experiment [3] is -0.2%; in experiment [1], -15.2% (inactive). In addition, in experiment [4], the score was found to be 0.92. Further, in experiment [5], the rescue above control was -5.86. The cytochrome c release ratio in experiment [6] was found to be 0.99. For the same compound, the inhibition of aggregation in [7] stood at 72.2%. Further, the glutamate uptake change in [8] was -11.6%. Also, the inclusion score in experiment [9] turned out to be 2. Besides, the aggregation suppression score in [10] stood at 0.337.
Regarding `CC(=O)OCC1(O)CC23CCC4c5ccoc5CCC4(C)C2CCC1C3` (stereo unspecified), the inhibition in experiment [1] was 4.27% (inactive). The luciferase signal in [2] was 24 AU (inactive).
Regarding `COc1ccc(/C=C/c2cc(O)cc(O[C@@H]3O[C@H](CO)[C@@H](O)[C@H](O)[C@H]3O)c2)cc1O`, the inhibition in [3] was 4.89%; in experiment [1] it was -5.87% (inactive). This compound also had a score in [4] of 1.27. Moreover, the rescue above control in experiment [5] was -0.21. In [6], the cytochrome c release ratio amounted to 0.78. The compound further gave an inhibition of aggregation in [7] of 12.9%. For the same compound, in experiment [8], the glutamate uptake change is 4.82%. The inclusion score in experiment [9] came to 2. Further, the aggregation suppression score in experiment [10] is 1.41.
For `COC(=O)C(C)c1ccc(C(=O)c2cccs2)cc1` (stereo unspecified), in experiment [12], the parasite load remaining is 119% (inactive) and the viability stood at 76.5%. For the same compound, the inhibition in [1] was -13.2% (inactive). The luciferase signal in experiment [2] is 44 AU (inactive).
On to `N[C@@H](CSCSC[C@H](N)C(=O)O)C(=O)O`, for which the inhibition in experiment [1] was 6.1% (inactive). For the same compound, in [2], the luciferase signal is 300 AU (inactive).
Regarding `CC(=O)OC[C@H]1O[C@@H](Oc2cc(OC(C)=O)c3c(=O)cc(-c4ccc(OC(C)=O)cc4)oc3c2)[C@H](OC(C)=O)[C@@H](OC(C)=O)[C@@H]1OC(C)=O`, the inhibition in [1] is 6.51% (inactive). Moreover, the luciferase signal in experiment [2] is 80 AU (inactive).
`C[C@@H]1CC[C@H]2C(C)(C)[C@H]3C[C@@]12CC[C@@]3(C)O`: the inhibition in [1] was 1.71% (inactive). Further, the luciferase signal in experiment [2] is 28 AU (inactive).
`N[C@H](C(=O)O)[C@@H]1CC(Cl)=NO1`: the inhibition was -15.5% in [3] and 7.5% (inactive) in [1]. The score in [4] stood at 0.51. The rescue above control in experiment [5] was -2.47. The cytochrome c release ratio in experiment [6] was 0.83. In experiment [7], this compound gave an inhibition of aggregation of 25.5%. For the same compound, in experiment [8], the glutamate uptake change amounted to 6.6%. This compound also had an inclusion score in [9] of 1. The aggregation suppression score in experiment [10] is 0.115.
`O=C(Cc1cccs1)N[C@@H]1C(=O)N2C(C(=O)[O-])=C(C[n+]3ccccc3)CS[C@H]12`: in experiment [1], the inhibition is 0.514% (inactive). Further, the luciferase signal in experiment [2] was 112 AU (inactive).
With `CCC(C)C(N)C(=O)N1CCCC1C(=O)NC(C(=O)O)C(C)CC` (stereo unspecified), the inhibition in [3] is -6.01%; in experiment [1] it was -1.23% (inactive). The score in experiment [4] was determined as 1.3. In experiment [5], this compound had a rescue above control of 1.96. For the same compound, the cytochrome c release ratio in experiment [6] stood at 0.74. In addition, the inhibition of aggregation in experiment [7] was determined as 14.9%. In addition, the glutamate uptake change in experiment [8] is 11.9%. Also, the inclusion score in [9] was found to be 2. Moreover, the aggregation suppression score in experiment [10] came out at 1.44.
As for `CC(=O)NC(Cc1c[nH]c2ccccc12)C(=O)O` (stereo unspecified), the inhibition in experiment [1] is -6.76% (inactive). For the same compound, the luciferase signal in experiment [2] was 64 AU (inactive).
